Screens from PubChem BioAssay.
A selection: hits, their analogues and other compounds. The true share with any hit is near 9%.
12-LOX inh: blocks human arachidonate 12S-lipoxygenase; P18054; purified 12hLO, xylenol orange hydroperoxide absorbance; Potency, µM (titrated, usually from 108 µM), for inactives: top-dose activity change, negative = inhibition, usual class: inhibitors; 580,000 compounds, 1.1% hits; also: % is scaled to controls: 0 for no effect and ±100 for the full control effect
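Purified human 12hLO at 150 nM in 25 mM Hepes, 0.01% Triton X-100, pH 7.0, preincubated 15 min at room temperature with compound. Reaction started with 40 uM arachidonic acid, 30 min at room temperature. Hydroperoxide measured by Fe-xylenol orange, 573/405 nm absorbance ratio.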
JMJD2A Tudor inh: inhibitors of human JMJD2A Tudor domain. Potency, µM (titrated, usually from 114 µM), inactives show at the highest dose activity change, negative = inhibition, actives largely listed as inhibitors. AlphaScreen JMJD2A-Tudor / H3K4me3 peptide binding. AID 504339. 390,000 compounds, 4.4% hits. O75164; also: % is scaled to controls: 0 for no effect and ±100 for the full control effect; nearly all actives have a fitted effect of over 50% in size
BAZ2B block: BAZ2B (human) inhibition; Q9UIF8; AlphaScreen BAZ2B-H3K14Ac peptide displacement; Potency, µM (top dose mostly 114 µM), for inactives: at the highest dose activity change, negative = inhibition, actives largely listed as inhibitors; 360,000 compounds, 4.4% hits; AID 504333; also: % is scaled to controls: 0 for no effect and ±100 for the full control effect; nearly all actives have a fitted effect of over 60% in size
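In this displacement format the biotinylated H3(5-23) peptide acetylated at Lys14 serves as ligand at 50 nM, with BAZ2B at 50 nM in PBS pH 7.4 containing 0.01% Tween-20. Donor and acceptor beads are 10 ug/mL final.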
HP1b chromo inh: HP1-beta chromodomain-methylated histone interaction inhibition | AID 540317 | 390,000 compounds, 0.56% hits | AlphaScreen HP1-beta / biotin-H3K9me3 peptide binding | P83916 | Potency, µM (doses to about 114 µM), inactives show at the highest dose activity change, negative = inhibition, usual class: inhibitors; also: nearly all actives have a fitted effect of over 70% in size
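AlphaScreen: HP1-beta (50 nM) preformed 30 min with biotin-H3(1-18)K9me3 peptide (50 nM) in PBS pH 7.4, 0.01% Tween-20. Compound added for 30 min at RT, then streptavidin donor/nickel chelate acceptor beads (10 ug/mL) for 30 min.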
G9a block: blocks human histone lysine methyltransferase G9a | Q96KQ7 | G9a H3K9 monomethylation, AlphaScreen, 2 h | Potency, µM (series often up to 102 µM), without a hit: at the highest dose activity, negative = inhibition, most hits filed as inhibitors | 350,000 compounds, 8.8% hits | AID 504332; also: % is scaled to controls: 0 for no effect and ±100 for the full control effect; nearly all actives have a fitted effect of over 75% in size
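Methyltransferase reactions run at room temperature for 2 h (20 nM enzyme, 500 nM biotin-H3K9 peptide, 20 uM SAM) after a 15 min compound preincubation; product detected by AlphaScreen beads and anti-H3K9me1 antibody.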
PLK1 PBD block: PLK1 (human) polo-box domain binding inhibition | P53350 | Plk1 PBD binding of FITC phosphopeptide, fluorescence polarization | Potency, µM, for the others: max response, negative = inhibition, actives largely listed as inhibitors | 360,000 compounds, 2.8% hits; also: series mostly up to about 57 µM; % is scaled to controls: 0 for no effect and ±100 for the full control effect; nearly all actives have a fitted effect of over 65% in size
The depositor's hits bear a star; ? = inconclusive; · = not tested or not shown; [ ] = dose if it differs, or a comment. Calls follow the shape of the dose curve; as a rule, active = well fitted curve in the direction sought with a large enough effect; inconclusive = small, poorly fitted or top-dose-only effect, or another doubt; inactive = no such curve, though single readings can be large; an effect the other way counts as inactive or inconclusive. Potency is read from the fitted curve at half-maximal effect.

SMILES | 12-LOX inh | JMJD2A Tudor inh | BAZ2B block | HP1b chromo inh | G9a block | PLK1 PBD block
O=C(/C=C/c1ccc[nH]1)c1ccccc1 | ? | 17.8µM* | ? | -23.0% | ? | 29.9µM*
C[C@@H](C(=O)Nc1nc(-c2ccccn2)cs1)N1C(=O)C2CCCCC2C1=O (some centres not stated) | ? | 50.1µM* | 8.91µM* | ? | 1.41µM* | 16.8µM*
CCOc1ccc(C2/C(=C(\O)c3ccc4c(c3)OCCO4)C(=O)C(=O)N2CCCN2CCOCC2)cc1 (configuration not stated) | -3.1% | -20.6% | -15.0% | 28.5% | -8.7%[0.0925 µM] | -19.2%
O=C(O)c1ccn[nH]1 | · | 44.7µM* | · | -1.8% | · | -10.8%
CCOc1ccccc1N(CC(=O)NCC1CCCO1)C(=O)CCC(=O)Nc1cc(C)on1 (configuration not stated) | 1.0% | -8.1% | 0.3% | 23.0% | -7.7%[59 µM] | -24.4%
O=C(COC(=O)c1ccc(Cl)nc1)Nc1nnc(-c2ccccc2)o1 | -19.0% | 79.4µM* | 50.1µM* | 15.7% | -7.3% | -4.8%
C(=N\Nc1nc2ccccc2[nH]1)/c1ccc2ncccc2c1 | 0.0% | -30.3% | -19.1% | 27.8% | 2.6% | 1.4%
COc1ccc(Cc2nc3ccc(C(=O)N4CCCCC4CCO)cc3o2)cc1 (configuration not stated) | 11.8% | ? | -5.3% | 17.8% | -3.5% | 26.7µM*
Cc1cc(C(=O)N/N=C/c2ccc(-c3ccccc3Cl)o2)n[nH]1 | -19.2% | -23.6% | -1.8% | 13.9% | 18.5%[59 µM] | -19.7%
Nc1nnc2c(n1)CCCC2 | -21.9% | 22.4µM* | 50.1µM* | 21.3% | ? | -4.3%
COc1cc(NC(=O)CCc2ccc(-c3ccccc3)o2)c(OC)cc1Cl | 2.4% | · | · | · | · | ·
COc1cccc([C@@H]2Oc3ccc(OC)cc3C(=O)[C@H]2OC(=O)Nc2cc(OC)c(OC)c(OC)c2)c1 | · | ? | -28.7% | 25.9% | ? | -18.8%
CC(C)=CC(=O)Nc1ccccc1Cc1ccccc1 | 42.4% | · | · | · | · | ·
COCC(=O)Nc1nnc(C2CCCCC2)s1 | 0.0% | -22.2% | 3.0% | 29.6% | -36.3%[59 µM] | -22.6%
COC(=O)c1ccccc1N1C(=O)[C@@H]2C(c3ccc(Br)cc3)=NO[C@@H]2C1=O | 0.0% | -2.7%[11.4 µM] | 8.3% | 4.7% | ? | -28.4%
CN(C)c1ccc(NC(=S)NC(=O)/C=C/c2ccco2)cc1 | ? | -16.7% | 5.4% | 17.2% | -34.5% | -5.8%
O=[N+]([O-])c1c(NCCCO)cc(SCc2ccco2)c2nonc12 | ? | -27.7% | ? | 5.2% | 8.91µM* | ?
CC1(C(=O)NS(=O)(=O)c2cccc(C#N)c2)CCN1C(=O)Cc1ccc(-c2ccccc2)cc1 (configuration not stated) | ? | · | · | · | · | -4.9%
COc1ccc(/C=N/NC(=S)SC)cc1OC | ? | -27.4% | ? | 36.2% | -33.5% | -4.4%
COc1cc(NC(=S)NC(=O)c2ccco2)ccc1NC(=O)C(C)C | -26.4% | -13.1% | -33.5% | 10.7% | 30.5%[12.7 µM] | -12.1%
CN1C(=O)c2cncnc2OCC1CNC(=O)c1ccc(Cl)cc1 (configuration not stated) | 57.3%[176 µM] | · | · | · | · | ·
Cc1ccc(NS(=O)(=O)c2c(C(=O)N3CCCCCC3)c(C)n(C)c2C)cc1F | 1.8% | -18.7% | -31.5% | 32.5% | 3.0%[59 µM] | ·
Cc1cc(C(=O)COC(=O)c2cccn2C)c(C)n1Cc1ccco1 | -2.3% | 50.1µM* | 44.7µM* | ? | 17.8µM* | -4.0%
COc1ccc(NC(=O)c2ccnc(-c3nnc4ccc(Nc5ccccc5)nn34)c2)cn1 | 39.4%[176 µM] | · | · | · | · | ·
NC(CS(=O)O)C(=O)O (configuration not stated) | -1.1% | 35.5µM* | · | 23.4% | · | 2.8%
O=C(NC(Sc1ccc(Cl)cc1)C(=O)O)c1ccccc1 (configuration not stated) | ? | · | · | · | · | 13.4µM*
